This is part of a sample that, as a whole, favours compounds with a hit. Of some 83,000 tested, about 20% had one in any assay.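 48-hour exposure, single concentration, 96-well plates; percent growth endpoint where 0 means no net growth. Active: below 10.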 Active and inactive are the calls of the source.
Assays:
Assay in all cases: NCI-60 one-dose screen, 48 h (100 = growth as untreated, 0 = no growth, -100 = all killed)
Conditions in all cases: 10 µM unless noted
SR leukemia = test system: SR leukemia
RPMI-8226 leukemia = test system: RPMI-8226 leukemia
OVCAR-8 ovarian = test system: OVCAR-8 ovarian
OVCAR-5 ovarian = test system: OVCAR-5 ovarian
OVCAR-4 ovarian = test system: OVCAR-4 ovarian
SK-OV-3 ovarian = test system: SK-OV-3 ovarian
IGROV1 ovarian = test system: IGROV1 ovarian
OVCAR-3 ovarian = test system: OVCAR-3 ovarian
HS 578T breast = test system: HS 578T breast
NCI/ADR-RES ovarian = test system: NCI/ADR-RES ovarian
T-47D breast = test system: T-47D breast
BT-549 breast = test system: BT-549 breast
MDA-MB-435 melanoma = test system: MDA-MB-435 melanoma
SW-620 colon = test system: SW-620 colon
MCF7 breast = test system: MCF7 breast
HCT-116 colon = test system: HCT-116 colon
HCC-2998 colon = test system: HCC-2998 colon
KM12 colon = test system: KM12 colon

Measured: growth

O=C1OCC2=C1C(c1ccncc1)c1cc3c(cc1N2CCO)OCO3 (configuration not stated)
inactive: SR leukemia 122% | RPMI-8226 leukemia 103% | OVCAR-8 ovarian 98.8% | OVCAR-5 ovarian 100% | OVCAR-4 ovarian 100% | SK-OV-3 ovarian 87.3% | IGROV1 ovarian 101% | OVCAR-3 ovarian 105% | HS 578T breast 87% | NCI/ADR-RES ovarian 104% | T-47D breast 91.1% | BT-549 breast 112% | MDA-MB-435 melanoma 96.7% | SW-620 colon 93.4% | MCF7 breast 96.3% | HCT-116 colon 107% | HCC-2998 colon 103% | KM12 colon 97.8%

CCOC(=O)n1cc(-c2nonc2-c2cn(C)c3ncccc23)c2ccccc21
inactive: SR leukemia 60.5% | RPMI-8226 leukemia 77.9% | OVCAR-8 ovarian 92.6% | OVCAR-5 ovarian 94.2% | OVCAR-4 ovarian 71.3% | SK-OV-3 ovarian 77.6% | IGROV1 ovarian 54.2% | OVCAR-3 ovarian 85.6% | HS 578T breast 77.7% | NCI/ADR-RES ovarian 73.1% | T-47D breast 15.2% | BT-549 breast 87.9% | MDA-MB-435 melanoma 50.2% | SW-620 colon 76.6% | MCF7 breast 35% | HCT-116 colon 80.4% | HCC-2998 colon 89.6% | KM12 colon 66.5%

O=C(COc1ccc(-c2nc3cc(Cl)c(Cl)cc3[nH]2)cc1)N=Nc1c(O)[nH]c2ccccc12
active: SR leukemia 9.9% | RPMI-8226 leukemia 8.82% | OVCAR-8 ovarian -24.2% | OVCAR-4 ovarian -55.1% | SK-OV-3 ovarian 4.99% | OVCAR-3 ovarian -54.9% | HS 578T breast -36.3% | T-47D breast -37.9% | SW-620 colon -32.3% | MCF7 breast -49.7% | HCC-2998 colon -3.87% | KM12 colon -38.8%
inactive: OVCAR-5 ovarian 53.6% | IGROV1 ovarian 33.2% | NCI/ADR-RES ovarian 85.1% | BT-549 breast 64.7% | MDA-MB-435 melanoma 25.6% | HCT-116 colon 16.2%

COc1ccc(CN2c3ccccc3Sc3ccccc32)c(C(F)(F)F)c1
inactive: SR leukemia 12.1% | RPMI-8226 leukemia 28.8% | OVCAR-8 ovarian 31.1% | OVCAR-5 ovarian 65.5% | OVCAR-4 ovarian 44.2% | SK-OV-3 ovarian 17.8% | IGROV1 ovarian 43.4% | HS 578T breast 22.8% | NCI/ADR-RES ovarian 22.7% | T-47D breast 25.9% | BT-549 breast 53.5% | SW-620 colon 25.8% | MCF7 breast 24.5% | KM12 colon 20%
active: OVCAR-3 ovarian 5.59% | MDA-MB-435 melanoma -33.6% | HCT-116 colon 7.74%

CCOC(=O)c1sc2nc(-c3cccc(O)c3)nc(N3CCOCC3)c2c1C
active: T-47D breast 5.33%
inactive: SR leukemia 65% | RPMI-8226 leukemia 55.4% | OVCAR-8 ovarian 61.8% | OVCAR-5 ovarian 88.3% | OVCAR-4 ovarian 51.3% | SK-OV-3 ovarian 51.1% | IGROV1 ovarian 16.9% | OVCAR-3 ovarian 60.5% | HS 578T breast 15.5% | NCI/ADR-RES ovarian 59.6% | BT-549 breast 52.8% | MDA-MB-435 melanoma 63.5% | SW-620 colon 73.2% | MCF7 breast 55.5% | HCT-116 colon 68.1% | HCC-2998 colon 78.2% | KM12 colon 63.3%

CC(=O)OC[C@H]1O[C@H](OC(C)=O)[C@H](NC(=O)/C=C/CCl)[C@@H](OC(C)=O)[C@@H]1OC(C)=O
inactive: SR leukemia 44.5% | RPMI-8226 leukemia 71.7% | OVCAR-8 ovarian 81.6% | OVCAR-5 ovarian 84.5% | OVCAR-4 ovarian 68.2% | SK-OV-3 ovarian 57.2% | IGROV1 ovarian 93.9% | OVCAR-3 ovarian 30.6% | HS 578T breast 92% | NCI/ADR-RES ovarian 90.7% | T-47D breast 69.1% | BT-549 breast 85.9% | MDA-MB-435 melanoma 80.4% | SW-620 colon 26% | MCF7 breast 79.3% | HCT-116 colon 60.4% | KM12 colon 80.5%

O=C(/C=C/C=C/c1ccc2c(c1)OCO2)N/N=C\c1ccc(O)cc1O
inactive: SR leukemia 21.3% | RPMI-8226 leukemia 47.7% | OVCAR-8 ovarian 22.8% | OVCAR-5 ovarian 42.5% | SK-OV-3 ovarian 27% | IGROV1 ovarian 28.9% | HS 578T breast 70.2% | T-47D breast 23.9% | BT-549 breast 27.3% | MDA-MB-435 melanoma 32.6% | SW-620 colon 26.5% | MCF7 breast 14.1% | HCC-2998 colon 38.9% | KM12 colon 23.4%
active: OVCAR-4 ovarian 9.43% | OVCAR-3 ovarian 9.27% | NCI/ADR-RES ovarian 5.15% | HCT-116 colon 8.67%

CN1CCN(c2ccc3nc(-c4ccc(OCCCCN5CCN(CCCCN6C(=O)c7cccc8cccc(c78)C6=O)CC5)cc4)[nH]c3c2)CC1
active: SR leukemia -68.4%
inactive: RPMI-8226 leukemia 26.3% | OVCAR-8 ovarian 22.6% | OVCAR-5 ovarian 116% | OVCAR-4 ovarian 80.5% | SK-OV-3 ovarian 89.3% | IGROV1 ovarian 58.5% | OVCAR-3 ovarian 76.1% | HS 578T breast 35.2% | NCI/ADR-RES ovarian 69.6% | T-47D breast 36.1% | BT-549 breast 47% | MDA-MB-435 melanoma 65.9% | SW-620 colon 84.2% | MCF7 breast 68.5% | HCT-116 colon 45.9% | KM12 colon 86.8%

CC(=O)O[C@H]1C(=O)[C@@]2(C)[C@H]([C@H](OC(=O)c3ccccc3)[C@]3(O)C[C@H](OC(=O)[C@H](OC(=O)CCC(=O)OC4CCC(S/N=C(N)/N=C(\N)N(C)C)CC4)[C@@H](NC(=O)c4ccccc4)c4ccccc4)C(C)=C1C3(C)C)[C@]1(OC(C)=O)CO[C@@H]1C[C@@H]2O (some centres not stated)
inactive: SR leukemia 11.3% | RPMI-8226 leukemia 14% | OVCAR-8 ovarian 21.8% | OVCAR-5 ovarian 39.5% | OVCAR-4 ovarian 40.3% | SK-OV-3 ovarian 28.4% | IGROV1 ovarian 43.1% | OVCAR-3 ovarian 10.2% | NCI/ADR-RES ovarian 44.5% | T-47D breast 46.7% | BT-549 breast 35.9% | SW-620 colon 41.7% | MCF7 breast 19.3% | KM12 colon 10.7%
active: HS 578T breast -9.33% | MDA-MB-435 melanoma 5.75% | HCT-116 colon 6.14%

Cc1cc(C)nc(SC2=C(Nc3ccc(C)c(Cl)c3)C(=O)N(Cc3ccccc3)C2=O)n1
active: RPMI-8226 leukemia 7.62% [30 µM]
inactive: SR leukemia 25.4% [30 µM] | OVCAR-8 ovarian 45.3% [30 µM] | OVCAR-5 ovarian 103% [30 µM] | OVCAR-4 ovarian 58.2% [30 µM] | SK-OV-3 ovarian 99% [30 µM] | IGROV1 ovarian 45.1% [30 µM] | OVCAR-3 ovarian 69% [30 µM] | HS 578T breast 72.1% [30 µM] | NCI/ADR-RES ovarian 62.8% [30 µM] | T-47D breast 26% [30 µM] | BT-549 breast 51.6% [30 µM] | MDA-MB-435 melanoma 51.5% [30 µM] | SW-620 colon 70.9% [30 µM] | MCF7 breast 39.6% [30 µM] | HCT-116 colon 42.9% [30 µM] | KM12 colon 66.2% [30 µM]

NC(=O)c1cc(Cl)ccc1NC(=O)/C=C/c1ccccc1
inactive: RPMI-8226 leukemia 12.8% | OVCAR-8 ovarian 51.2% | OVCAR-5 ovarian 54.6% | OVCAR-4 ovarian 40.7% | IGROV1 ovarian 88.6% | NCI/ADR-RES ovarian 10.8% | T-47D breast 14.9% | SW-620 colon 26.1% | MCF7 breast 10.9% | HCT-116 colon 29.2% | HCC-2998 colon 60.1%
active: SR leukemia -34.1% | SK-OV-3 ovarian 3.73% | OVCAR-3 ovarian -30.3% | HS 578T breast 7.85% | MDA-MB-435 melanoma -13.3% | KM12 colon 9.48%

COc1ccc2c(c1)C(=O)/C(=C/c1cccnc1)CC2
inactive: SR leukemia 30.7% | OVCAR-8 ovarian 96.8% | OVCAR-5 ovarian 93% | OVCAR-4 ovarian 93.4% | SK-OV-3 ovarian 101% | IGROV1 ovarian 101% | OVCAR-3 ovarian 98.6% | HS 578T breast 115% | NCI/ADR-RES ovarian 94.8% | T-47D breast 80.2% | BT-549 breast 101% | MDA-MB-435 melanoma 89.5% | SW-620 colon 102% | MCF7 breast 45.3% | HCT-116 colon 81.2% | KM12 colon 66.2%
active: RPMI-8226 leukemia 1.31%

NC(=NCCCOc1ccc(Cl)cc1)Nc1ccc(Cl)cc1
active: SR leukemia 4.92% | IGROV1 ovarian 8.71% | T-47D breast 8.01% | HCT-116 colon 7.02%
inactive: RPMI-8226 leukemia 15.1% | OVCAR-8 ovarian 60.4% | OVCAR-5 ovarian 30.5% | OVCAR-4 ovarian 26.4% | SK-OV-3 ovarian 69.2% | OVCAR-3 ovarian 54.3% | HS 578T breast 41.5% | NCI/ADR-RES ovarian 53.1% | BT-549 breast 59.6% | MDA-MB-435 melanoma 11.1% | SW-620 colon 33.5% | MCF7 breast 10.1% | KM12 colon 41.3%

C=C1c2nc3ccccc3n2C=C(c2ccc(OC)cc2)N1Cc1ccccc1
inactive: SR leukemia 47.3% | RPMI-8226 leukemia 39.4% | OVCAR-8 ovarian 88.3% | OVCAR-5 ovarian 101% | OVCAR-4 ovarian 80.1% | SK-OV-3 ovarian 107% | IGROV1 ovarian 96.7% | OVCAR-3 ovarian 85.4% | HS 578T breast 116% | NCI/ADR-RES ovarian 77.4% | T-47D breast 59.9% | MDA-MB-435 melanoma 95.1% | SW-620 colon 88.7% | MCF7 breast 86.3% | HCT-116 colon 73.7% | HCC-2998 colon 82.1% | KM12 colon 98.5%

COc1cccc2c1C(=O)c1c(O)c3c(c(O)c1C2=O)C[C@](O)(C(=O)CO)C[C@H]3O[C@@H]1C[C@@H](NC(=O)CCCN(C)C2(c3ccc(F)cc3)CC3CCC2C3)[C@H](O)[C@@H](C)O1 (some centres not stated)
active: SR leukemia -60.2% | RPMI-8226 leukemia -41% | OVCAR-8 ovarian -43.1% | OVCAR-5 ovarian -48.3% | OVCAR-4 ovarian -68.9% | OVCAR-3 ovarian -84.8% | MDA-MB-435 melanoma -88.3% | SW-620 colon -78.5% | MCF7 breast -59% | HCT-116 colon -90.1% | KM12 colon -77.8%
inactive: SK-OV-3 ovarian 84.4% | IGROV1 ovarian 55.2% | HS 578T breast 51.2% | NCI/ADR-RES ovarian 82.4% | T-47D breast 81.2% | BT-549 breast 58.6%

CCOc1ccc(-n2nc(C(=O)Nc3ccccc3)nc2-c2cc(OC)c(OC)c(OC)c2)cc1
inactive: SR leukemia 17% | RPMI-8226 leukemia 47.4% | OVCAR-8 ovarian 61.6% | OVCAR-5 ovarian 84.1% | OVCAR-4 ovarian 59.5% | SK-OV-3 ovarian 51% | IGROV1 ovarian 55.1% | OVCAR-3 ovarian 43.2% | HS 578T breast 39.6% | NCI/ADR-RES ovarian 45.7% | T-47D breast 39.4% | BT-549 breast 60.9% | SW-620 colon 36.2% | MCF7 breast 37% | HCT-116 colon 21.2% | KM12 colon 27.5%
active: MDA-MB-435 melanoma 0.193%
